These results are taken from PubChem BioAssay.

Each structure is given as a SMILES string. Several values for one entry are separate records, joined by “and”; a condition that tells them apart may be missing. Identical values can stand only once. Values without a mark were called inactive. Activity calls are given as the source filed them.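 The calls were made as follows: active = inhibition above 50%; inactive = the rest.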

This experiment is described as follows: human hepatoma cell viability loss – ATP luminescence, cytotoxicity control for P. falciparum antimalarial project, primary screen (AID 2303).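 Also: 0% = DMSO wells and 100% = digitonin-killed cells.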 As to conditions: HepG2 viability, 24-48 h, at 10 µM, stronger effect = higher value.
For the compound `OC(CNc1ccnc(Nc2cccc(Cl)c2)n1)c1cccc(C(F)(F)F)c1` (stereo unspecified), the inhibition was 11%.
For the compound `CC1CN(Cc2cccc(-c3ccc(-c4nc5ccc(F)cc5[nH]4)cc3)c2)CC(C)O1` (stereo unspecified), the inhibition was 45%.
As for `COc1cc(F)c2ncc(Cl)c([C@H](O)CN3CCC(NCc4cc5c(cn4)OCCO5)CC3)c2c1`, the inhibition is 10%.
The result for `COc1ccc2nc(C)cc(NN=Cc3ccccc3Cl)c2c1` reads 0%; that for `Cn1nccc1C(=O)NCCNCc1ccc(-c2ccc(-c3nc4ccc(C(F)(F)F)cc4[nH]3)cc2)cc1`, 35%; that for `COc1ccccc1C1CCN(C2CCC(NC(=O)/C=C/c3cc(F)cc(F)c3)CC2)CC1` (stereo unspecified), 45%.
As for `CN(C)CCCOc1ccc(CCCCc2ccc(Cl)cc2C(=O)c2ccccc2)cc1`, the figure is 8%; as for `O=C(C=Cc1ccc(C(=O)Nc2ccc(C3=NCCN3)cc2)cc1)Nc1ccc(C2=NCCN2)cc1`, -7%.
As to `Cc1ccc2nc(C)cc(NC(=O)Nc3ccc(N(C)C)cc3)c2c1`, the inhibition was 12%.
Turning to `CC(C)c1ccc(CN2CCCCC(NC(=O)c3cc(-c4ccccc4Cl)cs3)C2)cc1` (stereo unspecified), the inhibition is 8%.
For the compound `CCNc1cc(C(=O)N[C@@H](Cc2ccccc2)[C@H](O)CNCCc2ccccc2)cc(N2CCCC2=O)c1`, the inhibition is -4%.
The result for `COc1cc(C(F)(F)F)c2cc(CNCCCNc3nc4ccccc4[nH]3)[nH]c2c1` reads 60% (active).
The result for `FC(F)(F)c1cccc(CNCCCCCNCc2ccc(Cl)cc2)c1` reads 13%.
As to `CC(=O)Nc1ccc(CN2Cc3ccc(NC(=O)Nc4ccc(Oc5ccccc5)cc4)cc3C2)s1`, the inhibition is 9%.
As for `COCc1cccc(-c2cc(-c3ccc(S(C)(=O)=O)cc3)cnc2N)c1`, the figure is 10%; as for `CCCCCCCCNc1c2ccc(Cl)cc2nc2ccc(OC)cc12`, 11%; as for `Oc1ccc(Cl)cc1CN1CCCC(COC(c2ccc(F)cc2)c2ccc(F)cc2)C1` (stereo unspecified), 20%.
The result for `CN1CCN(Cc2ccc(-c3cc4nccc(Nc5ccc(Oc6ccccc6)cc5)c4cc3Cl)o2)CC1` reads 3%; that for `O=C(NCC1CCN(Cc2ccc(F)cc2)C1)c1cc(-c2cccc(C(F)(F)F)c2)cs1` (stereo unspecified), 38%.
As for `Cn1ccnc1S(=O)(=O)CCNCc1ccc(-c2ccc3ncnc(Nc4ccc(OCc5cccc(F)c5)c(Cl)c4)c3c2)o1`, the figure is -2%; as for `CCC(CC(NCCCCNC(=O)c1ccc(NC(=O)c2ccc(Cl)cc2)cc1)c1ccccc1)c1ccccc1OC` (stereo unspecified), 23% and 10%.
Take `N#CC(c1ccc(Br)cc1)c1ccc2c(C(F)(F)F)cc(C(F)(F)F)nc2n1` (stereo unspecified): the inhibition is 75% (active).
Take `O=C(CCCCCNC(=O)c1ccc(O)c(-c2ccc(Cl)c(Cl)c2)c1)NCCN1CCCCC1`: the inhibition is -4%.
The result for `COc1ccc(NC(=O)N2CCN(CCCCCNC(=O)/C=C/c3ccc(C(F)(F)F)cc3)CC2)cc1Cl` reads 25%; that for `O=C(Nc1ccc(Cn2ncc(N3CCCNCC3)c(Cl)c2=O)cc1)Nc1ccc(-c2ccccc2)cc1`, 12% and 10%; that for `O=C(NCCc1ccc(Cl)c(Cl)c1)c1ccc(CNC(=O)c2ccc(O)c(-c3ccc(Cl)c(Cl)c3)c2)cc1`, 0%.
As for `CC(=O)N1N=C(c2ccc(Cl)cc2)Sc2c1nc(C1CCCCC1)n2C(C)=O`, the inhibition was 1%.
As for `CN1CCCN(Cc2ccc(-c3cccc(NC(=O)c4ccc(F)cc4)c3)cc2)CC1`, the figure is 29%; as for `NC(=O)COc1cccc2c1CCN(CCN1CCC(NC(=O)c3ccc(-c4ccc(Cl)cc4)cc3)CC1)C2`, 44%.
As for `C=C[C@H]1CN(CCCCCCC)CC[C@H]1CCN(C)c1ccnc2ccc(OC)cc12`, the figure is 22%; as for `CC(C)(C)CN1C(=O)C(c2ccccc2)(c2ccccc2)N=C1N`, 32%.
Regarding `CN(C)CCOc1cc(NC(=O)Nc2ccc(-c3ccncc3)c(C(F)(F)F)c2)ccc1Cl`, the inhibition was 36%.
On to `Cc1cc(NCCC(=O)NCCc2ccccc2)nc(NCCc2ccc(F)cc2)n1`, for which the inhibition was 0%.
The result for `C[C@H](Cc1ccc(C[C@@H](C)NCC(O)c2cc(Cl)c(N)c(Cl)c2)cc1)NCC(O)c1cc(Cl)c(N)c(Cl)c1` (stereo partly specified) reads 26%; that for `FC(F)(F)c1ccc2nccc(NN=Cc3ccc(Cl)cc3)c2c1`, 5%.
Consider `Cc1cc(N[C@@H](Cc2ccccc2)C(=O)NC2CCCC2)nc(NCCc2cccs2)n1`, for which the inhibition is -6%.

For orientation: inhibition means the change of the read-out against control, counted positive when it falls.
